A selection: hits, their analogues and other compounds. The true share with any hit is near 4.6%.
Vaccinia mCherry: vaccinia inhibition (mCherry reporter); 310,000 tested, 0.63% active; Vaccinia virus mCherry reporter infection, fluorescence; AID 720579; Potency, µM (doses to about 36.5 µM), for the others: at the highest dose activity change, negative = inhibition, actives largely listed as inhibitors; calls by dose curve; tested in A549 cells; also: nearly all actives have a fitted effect of over 35% in size
Marburg entry inh: Marburg virus entry inhibition; 300,000 tested, 1.8% active; Marburg virus pseudotyped entry inhibition, cell reporter; Potency, µM (doses to about 37.8 µM), inactives show at the top dose activity change, negative = inhibition, actives largely listed as inhibitors; calls by dose curve; tested in HEK293 cells
VACV Venus inh: vaccinia inhibition (Venus reporter). Vaccinia virus Venus reporter expression, fluorescence. Potency, µM (top dose mostly 36.5 µM), without a hit: at the highest dose activity change, negative = inhibition, actives largely listed as inhibitors. 330,000 tested, 0.46% active. AID 720580; calls by dose curve; tested in A549 cells; also: nearly all actives have a fitted effect of over 30% in size
HCV inh: inhibitors of hepatitis C virus infection; Huh7.5.1 HCVcc-Cre infection, luciferase reporter, 44 h; Potency, µM (top dose mostly 41.8 µM), for inactives: top-dose activity change, negative = inhibition, actives largely listed as inhibitors; 340,000 tested, 3.4% active; AID 651820; active = well fitted inhibition curve with a large enough effect; inconclusive = small, poorly fitted or top-dose-only effect, or another doubt; inactive = no such curve, though single readings can be large or run the other way
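After 44 h co-culture of compound, cells and HCVcc-Cre (~0.5 moi), substrate is added for 15 min at room temperature and luciferase measured over 15 sec. Cells were seeded at 1,000/well and pre-cultured 4 h.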
LASV entry inh: Lassa virus entry inhibition; Lassa virus pseudotype entry inhibition, cell reporter; Potency, µM (top dose mostly 37.9 µM), for the others: at the top dose activity change, negative = inhibition, most hits filed as inhibitors; 300,000 tested, 1.2% active; calls by dose curve; tested in HEK293 cells; also: nearly all actives have a fitted effect of over 50% in size
The depositor's hits bear a star; i = inactive; ? = inconclusive; · = not tested or not shown; ! = not confirmed by another sample; [ ] = another dose, or the depositor's remark. % is scaled to controls: 0 for no effect and ±100 for the full control effect; potency is read from the fitted curve at half-maximal effect.

SMILES	Vaccinia mCherry	Marburg entry inh	VACV Venus inh	HCV inh	LASV entry inh
CCOC(=O)c1ccc(NC(=S)N(CCCN2CCCCC2)Cc2ccco2)cc1	-15%	13µM*	-15%	?	-17%
CS(=O)(=O)c1ccc(NC(=O)c2cccc(S(=O)(=O)N3CCN(Cc4ccccc4)CC3)c2)cc1	?	?	-26%	10µM*	?
COc1ccc(-c2cn[nH]c2-c2ccc(OCc3ccccc3)cc2O)cc1OC	11µM*	?	?	?	?
COc1cccc(/C=N/NC(=O)c2c(-c3ccccc3)noc2C)c1O	10µM*	11µM*	?	?	10µM*
CC(=O)N1CCc2cc(Br)cc(S(=O)(=O)N3CCC(C)CC3)c21	-13%	-6%[46.1 µM]	-5%	·	8%[46.1 µM]
OC(COCC(F)(F)C(F)(F)C(F)(F)C(F)F)Cn1c2ccc(Cl)cc2c2cc(Cl)ccc21 (centres undefined)	?	?	11µM*	3.2µM*	?
Cc1cc2ccccc2c[n+]1CC(=O)c1ccc(F)cc1	-12%	·	0%	·	·
COc1ccc(OC)c(NC(=O)c2cc(-c3ccc(C)cc3O)n[nH]2)c1	·	5%	·	-12%	-6%
Cc1ccc2c(c1)CCCN2C(=O)c1cnn2c1NC(=C1CC1)C=C2C(F)F	-30%	·	?	·	·
CCCCOC(=O)Nc1ccc(N2CCOCC2)cc1	·	?	·	6%	12%
c1cc2n(c1)-c1c(ccc3c1OCO3)CNC2c1ccc2c(c1)OCO2 (centres undefined)	·	?	-29%	?	-1%
C/C(CCN1CCc2nc(-c3ccccc3)c(-c3ccccc3)cc2C1)=N\OC[C@@H](O)[C@H]1O[C@@H]2OC(C)(C)O[C@@H]2[C@H]1O	·	26%[14.2 µM]	·	·	·
C=C(C)COc1ccc(-c2n[nH]c(C)c2Oc2ccccc2OC)c(O)c1	·	?	?	32µM*	?
COc1cccc(/C=N/NC(=O)C(=O)N2CCCCCC2)c1O	13µM*	?	-27%	16%	?
COc1ccc(Cl)cc1NC(=O)c1cc(S(=O)(=O)N2CCCC2)cn1C	10%	·	-3%	11µM*	·
CCc1ccc(CN2CCN(Cc3cc(Br)ccc3O)CC2)cc1	i	?	-14%	-28%	-5%[46.1 µM]
CN(C)S(=O)(=O)N(CC(=O)Nc1ccccc1F)c1ccccc1	·	-15%	·	19%	-1%
O=S(=O)(NCc1nc(N2CCCC2)c2cc(Cl)ccc2n1)c1ccccc1OC(F)(F)F	-14%	·	-15%	·	·
CC(O)CNc1nc2c(c(=O)n(C)c(=O)n2C)n1CCc1ccccc1 (centres undefined)	-18%[1.46 µM]	-27%	-24%	28µM*	-22%
COc1ccc(-c2cc(-c3cc(C)ccc3O)[nH]n2)cc1	8.9µM*	?	?	3.5µM*	?
COCc1c(C(=O)N2CCN(C3CCCC3)CC2)cnn1-c1nccc(-c2cc(C)sc2C)n1	-12%	·	-10%	·	·
CC(C)(CC(=O)O)CC(=O)N1CCCN(c2nc3ccc(Cl)cc3s2)CC1	-3%	-10%	-16%	-2%	4%
Cc1ccc(NC(=O)c2ccc(NCCN)c([N+](=O)[O-])c2)cc1	-13%	5%	-19%	-12%	?
O=C(Nc1nc(-c2cccs2)cs1)c1cccc(S(=O)(=O)N2CCCCCC2)c1	?	?	?	11µM*	-16%
CCCCCCCCCC[Si](C)(C)CCC(=O)NC(Cc1ccc(C)cc1)c1ccccc1 (centres undefined)	·	7.9µM*!	·	·	-28%
SMILES	Vaccinia mCherry	Marburg entry inh	VACV Venus inh	HCV inh	LASV entry inh
O=C(Nc1ccc(N2CCCCC2)cc1)c1ccc(F)cc1	-13%	11µM*	-5%	?	?
Cc1ccc2nc(-c3ccc(C)c(NC(=O)COc4ccc(Br)cc4)c3)oc2c1	-4%	·	-14%	·	·
Cc1nc(-c2cccc(NC(=O)c3cccc(S(=O)(=O)N4CCCC4)c3)c2)cs1	·	·	·	10µM*	·
Cc1ccc(CNC(=S)Nc2ccc(C)c([N+](=O)[O-])c2)cc1	i	28%	-9%	-20%	20%
Cc1ccc(NC(=O)CCC(=O)N2Cc3ccccc3Oc3ncccc32)cc1F	2%	·	-6%	·	-2%[46.1 µM]
CCCCCCn1c(NCC)nc2c1c(=O)n(C)c(=O)n2C	·	?	?	5.6µM*	?
O=C(Nc1ccc(Cl)c(C(F)(F)F)c1)C1CCN(S(=O)(=O)c2cccc3nonc23)CC1	-14%	?	-12%	·	?
COc1c(Br)cc(Br)cc1/C=N/NC(=O)c1cccnc1	·	·	·	-17%	·
Cc1cc(C(=O)N/N=C/c2ccc([N+](=O)[O-])cc2)c2ccccc2n1	·	·	·	-3%	·
COc1ccccc1CNC(=O)c1c(N)n(CCCN2CCOCC2)c2nc3ccccc3nc12	13µM*	?	?	·	26%[14.3 µM]
Cn1c2ccccc2c2cc(/C=N/NC(=O)c3cc(O)ccc3O)ccc21	-1%	-8%	?	10µM*	?
CCOC(=O)c1c(C)n(-c2ccc(OC)cc2)c2ccc(OC(=O)COc3ccccc3)cc12	-14%	·	-29%	·	-26%[46.1 µM]
O=C(CC(=O)c1cc(Cl)ccc1O)c1ccccc1	?	?	?	?	13µM*
COC(=O)C1=C(c2ccc(F)cc2OCc2ccccc2)C[C@@H]2CC[C@H]1N2C(=O)NCCCc1ccccc1	-6%	·	?	10µM*	·
CC(=O)c1cccc(NC(=O)CN2C(=O)c3ccccc3Sc3ncccc32)c1	-5%	·	4%	·	-11%[46.1 µM]
COc1ccccc1N(C)C	i	·	-13%	·	·
COc1ccccc1CNC(=O)c1cc2c(=O)n(Cc3cccs3)ccc2nc1C	-5%	·	-13%	·	?
COC(=O)c1c(C(=O)OC)c2c3cc(OC)c(OC)cc3ccn2c1C(=O)OC	·	23%[14.2 µM]	·	·	?
COc1cc2nc(N3CCCCC3)nc(NC3CC3)c2cc1OC	-4%	·	-20%	·	·
O=C(Nc1nc(-c2cccs2)cs1)c1ccc(S(=O)(=O)N2CCCCC2)cc1	?	-3%	?	18µM*	·
NC(N)=N/N=C/c1ccc(N(c2ccccc2)c2ccccc2)cc1	?	·	10µM*	?	·
CC[C@@H](C)[C@H]1O[C@]2(CC[C@@H]1C)C[C@@H]1C[C@@H](C/C=C(\C)[C@@H](O[C@H]3C[C@H](OC)[C@@H](O[C@H]4C[C@H](OC)[C@@H](O)[C@H](C)O4)[C@H](C)O3)[C@@H](C)/C=C/C=C3\CO[C@@H]4[C@H](O)C(C)=C[C@@H](C(=O)O1)[C@]34O)O2	·	6.3µM*	·	·	?
Cc1csc(NC(=O)c2cccc(S(=O)(=O)N3CCCCC3)c2)n1	-28%	-52%	-19%	-1%	-30%
COc1ccc(Cc2c3cc(OC)c(OC)cc3cc[n+]2C)cc1OC	i	·	-7%	-9%	·
COc1cc(=O)n2c(c1C(=O)NC(C)c1ccco1)CCN(Cc1cc(C)ccc1C)CC2 (centres undefined)	-8%	·	8%	·	·
CS(=O)(=O)N1CCc2cc(C(=O)Nc3ccc(COCC(F)(F)F)cc3)ccc21	·	·	·	11µM*	·
COc1ccccc1NC(=O)C(C)OC(=O)CSCC(=O)Nc1cc(C)on1 (centres undefined)	·	·	·	11%	·
COc1cc(/C=N/NC(=O)c2ccoc2C)ccc1O	-17%	?	0%	-19%	17%
COc1ccc(NC(=O)c2ccc(-c3ccccc3)cc2)cc1NS(=O)(=O)c1ccc(F)cc1	-30%	?	?	4µM*	?
Cc1ccc(C)c(CSc2nc(-c3ccccc3F)nc3c2Cc2c(CO)cnc(C)c2O3)c1	5%	·	8%	·	13%[46.1 µM]

High-throughput results as filed in PubChem.
